The results in this text go back to PubChem BioAssay (NCI).

About 79,000 compounds went through this panel and 15% of them were active in at least one assay; those are over-represented in the sample as a whole. Values without a mark were called inactive. Rule as the data show it: active = growth inhibition above about 70%; inactive = the rest.

A short description of this assay: NCI Yeast Anticancer Drug Screen. Data for the sgs1 mgt1 strain (AID 161).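 Also: 0% = growth of cultures given vehicle only.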 The conditions noted are these: S. cerevisiae sgs1 mgt1 strain, at 50.0 µM, stronger effect = higher value. Put shortly: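 Compounds are added to genetically altered yeast, and growth is compared with cultures given vehicle alone to give percent inhibition.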
As to `CC(C)(CCCOc1ccccc1)NC(=O)c1ccccc1`, the growth inhibition is -3.5%. With `CCCOC(=O)C(O)Cc1ccccc1` (stereo not given) the figure was 5.95%; with `[O-][N+]1=CCCC1`, -0.65%; with `Oc1c(Cl)cc(Cl)cc1C=Nc1cc(C(F)(F)F)ccc1N1CCc2ccccc2C1`, 50%.

In the case of `CSC(=S)Nc1nc2ccc(C)cc2s1`, the growth inhibition is -2.95%. In the case of `O=C1CSC(/C(=C\c2ccc(Cl)cc2)c2nc3ccccc3[nH]2)=N1`, the growth inhibition is -4.15%. `O=c1c2ccccc2c(=O)c2c1ccc1[nH]c3ccccc3sc12`: the growth inhibition is 7.6%. In the case of `CCNC(=S)NNC(=O)c1ccc(N=NN(C)C)cc1`, the growth inhibition is 10.3%. Regarding `CCOc1ccc2nc(NC(=O)C(=O)C(C(=O)c3ccccc3-c3ccccc3)C3OC(=O)c4ccccc43)sc2c1` (stereo not given), the growth inhibition was -19%. Regarding `Cc1cccc(C)c1NC(=O)C(=O)CC(=O)/C=C/c1ccccc1`, the growth inhibition is -30.6%.

On to `COc1ccc(C(=O)O[C@H]2[C@@H]3C=CO[C@@H](OC4OC(CO)C(O)C(O)C4O)[C@@H]3[C@@]3(CO)O[C@@H]23)cc1O` (stereo not given in full), for which the growth inhibition was -3.4%.

As to `COc1ccc2[nH]c(Br)c(CCNC(C)=O)c2c1`, the growth inhibition was -16.9%. Take `O=C(Nc1ccccc1)Oc1ccccc1C1CCCCC1`: the growth inhibition was 6%. Regarding `O=C(Nc1cccc(O)c1)c1ccc([N+](=O)[O-])cc1`, the growth inhibition is 14.4%. The result for `C/C(N=NC(=S)N1CCCCC1)=C1\C=CC=CN1O` reads 53.8%.

For `CCOC(=O)C(Cc1ccc(O)cc1)NC(=O)c1cc2c(cn1)[nH]c1ccccc12` (stereo not given), the growth inhibition is 7.45%. With `CC/C(=C\c1ccccc1OC)c1ccncc1` the figure was 30.4%.

In the case of `CN(C)Cc1cc(C(C)(C)CC(C)(C)C)cc(Br)c1O`, the growth inhibition is 30.6%.

As to `CC(=O)Nc1cccnc1`, the growth inhibition was 4.85%. On to `CCOC(=O)NC(=O)c1cn(CCN2CCN(C(=O)CCCCCCCCCCNc3ncnc4nc[nH]c34)CC2)c(=O)[nH]c1=O`, for which the growth inhibition is -12.8%. For the molecule `COCCOCOCCCC#C[Si](C)(C)C`, the growth inhibition is 13.9%. `O=C1/C(=C/c2ccccc2)CN(C(=O)OCC(Cl)(Cl)Cl)C/C1=C\c1ccccc1`: the growth inhibition was -31.4%. The result for `N#Cc1ccccc1OCCCCOc1ccccc1C#N` reads 15.2%; that for `O=[N+]([O-])c1ccc(C2ON2c2ccccc2)cc1` (stereo not given) (tested in a mixture with another compound), 20.7%. `CNC(=O)NS(=O)(=O)c1cccc([N+](=O)[O-])c1`: the growth inhibition was -8.3%. Regarding `NC(Cc1ccc(O)c(O)c1)P(=O)(O)O` (stereo not given), the growth inhibition is -35.7%.

Regarding `CN(CCCCl)Cc1ccccc1`, the growth inhibition is -24.7%. Turning to `COC(=O)C1CCC(=O)C(Sc2ccccc2)C1` (stereo not given), the growth inhibition was 18.4%. Take `O=c1c2cc(S(=O)(=O)Nc3ccc(Cl)cc3Cl)ccc2ncn1NS(=O)(=O)c1cccc2ccccc12`: the growth inhibition is 28.6%. As for `CC(=O)OC(C[N+]1(C)CCCCCC1)C[N+]1(C)CCCCCC1`, the growth inhibition is -17.8%. As for `Nc1nc(N)c2nc(-c3ccc(N(CCO)CCO)cc3)c(N)nc2n1`, the growth inhibition was -11.9%.

For the molecule `Cc1ccc2c(c1)SC(c1cc3c(cc1Br)OCO3)S2` (stereo not given), the growth inhibition is 4.65%. As for `O=C(Nc1cc(Cl)ccc1Cl)Oc1c(Cl)cc(Cl)c(Cl)c1[N+](=O)[O-]`, the growth inhibition is 29.1%.

Turning to `CSC(=NCCCCN=C(NS(=O)(=O)c1ccc(Cl)cc1)SC)NS(=O)(=O)c1ccc(Cl)cc1`, the growth inhibition was -16.9%.

On to `CSC(C1c2ccccc2N(C)C2=NC(=O)N(C)C(=O)C21Cl)S(=O)(=O)c1ccc(C)cc1` (stereo not given), for which the growth inhibition was 27.4%.

For `CCC(C(O)C(C)C)[N+](=O)[O-]` (stereo not given), the growth inhibition is 6.35%. With `COc1ccc(C(Cc2cc(OC)c(OC)cc2Br)NC=O)cc1OC` (stereo not given) the figure was -7.55%; with `CCOC(=O)CCc1ccc(NC(=O)/C=C/c2ccc([N+](=O)[O-])o2)cc1`, 56.3%. `O=C1CSC(/C(=C/c2ccccc2)c2nc3ccccc3[nH]2)=N1`: the growth inhibition was 0.15%. As to `CC1(C(=O)O)CCCC1C(CCC(=O)O)C(=O)O` (stereo not given), the growth inhibition is 0.55%.
